# Methyltransferases = Primary Screen for Target Class Profiling of Small Molecule Inhibitors of Methyltransferases. AID 1745853, 2022. purified enzyme, MTase-Glo SAH luminescence; stronger effect = lower value. actives 3.9% (n = 25,000). calls only at 40 µM; call rule not given here
#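 Each enzyme was assayed with SAM and its substrate. SAH formation detected by MTase-Glo luminescence; single-point 40 uM screen[…].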
# MTase-Glo ctr = detection enzyme interference, methyltransferase counter-screen. shares compounds with Methyltransferases. MTase-Glo coupled enzymes, SAH conversion luminescence, no MTase. Potency, µM (highest dose often 57.3 µM), for the others: at the top dose activity change, negative = inhibition, hits mostly inhibitors. actives 6% (n = 180); active = well fitted inhibition curve with a large enough effect; inconclusive = small, poorly fitted or top-dose-only effect; also: potency is read from the fitted curve at half-maximal effect
# An asterisk follows results filed as active; i = inactive; ? = inconclusive; + = active, no number; [ ] = remark or other dose. Shown is part of a subset that was picked to be rich in hits. % is scaled to controls: 0 for no effect and ±100 for the full control effect.
SMILES,Methyltransferases,others
O=S(=O)(c1ccccc1)c1nnn2c1nc(NC1CCN(Cc3ccccc3)CC1)c1ccccc12,i,
COc1ccc(CN2C(=O)c3ccc(-c4ccco4)n3CC2(C)C(=O)NCc2ccc(Cl)cc2)c(OC)c1 (stereo not drawn),i,
COC(=O)c1ncn2c1C(=O)N(Cc1ccc(OC)cc1OC)C(C)(C(=O)NC1CCCCC1)C2 (stereo not drawn),i,
Cc1cc(C)cc(NC(=O)Cn2nc3n(C)c(=O)c4ccc(C(=O)NC5CCCCC5)cc4n3c2=O)c1,i,
Cc1ccc(C)c(N2CCN(C(=O)CCc3nnc4n(CCCOC(C)C)c(=O)c5ccccc5n34)CC2)c1,i,
COC(=O)c1ccc(NC(=O)N2Cc3c(sc4c3CCCC4)-n3cccc3C2c2cccc(F)c2)cc1 (stereo not drawn),i,
COc1ccc(-c2nn(-c3ccccc3C)cc2CN2CCCN(C)CC2)cc1F,i,
Cc1cccc(Cn2nc3n(CCC(C)C)c(=O)c4ccc(C(=O)NC(C)C)cc4n3c2=O)c1,i,
Cc1ccc(C(=O)C(C)n2nc3n(C)c(=O)c4ccc(C(=O)NC5CCCCC5)cc4n3c2=O)cc1C (stereo not drawn),i,
Cc1cccc(CN2C(=O)c3ccccc3CC2(C)C(=O)NCc2ccccc2)c1 (stereo not drawn),i,
CN1C(=O)CCCCC1C(=O)NCCN1CCCCC1 (stereo not drawn),i,
CCN(CCc1nc2ccc(C)cc2[nH]1)C(=O)c1ccccc1C1CCNC1 (stereo not drawn),+,MTase-Glo ctr=2%
Cc1ccc(NC(=O)Cn2nc3n(C(C)C)c(=O)c4ccc(C(=O)NC(C)C)cc4n3c2=O)c(C)c1,i,
Cc1ccc(CNC(=O)c2cc3n(n2)CC(C)(C(=O)NC2CCCC2)N(C)C3=O)cc1 (stereo not drawn),i,
COCCNC(=O)C1CC(c2ccccc2)CN(C(=O)NCc2ccccc2)C1 (stereo not drawn),i,
c1ccc(CCN2CCNc3cc(NCc4cccnc4)ncc3C2)cc1,+,MTase-Glo ctr=?
Cc1ccc(CNC(=O)CCc2nnc3n(Cc4ccc(Cl)cc4)c(=O)c4ccccc4n23)cc1,i,
COc1ccc(N(C)c2nc(C)nc3ccccc23)cc1,i,
CCCCNC(=O)CCc1nnc2n(Cc3ccccc3Cl)c(=O)c3ccccc3n12,i,
FC(F)(F)c1ccnc(N2CC[C@H](c3nnc(-c4ccncc4)o3)C2)n1,+,MTase-Glo ctr=-4%[85.7 µM]
COc1ccc(OC)c(S(=O)(=O)N2CCC(n3c(C)cnc3C3CCOCC3)CC2)c1,i,
CCNc1nccc(N2CCC(CC(=O)NCC(C)C)CC2)n1,+,MTase-Glo ctr=0%
O=c1c2ccccc2n2c(=O)n(Cc3ccc(Cl)cc3)nc2n1Cc1ccc(F)cc1,i,
CCCn1c(=O)c2ccc(C(=O)NC3CCCC3)cc2n2c(=O)n(CC(=O)Nc3ccc(F)cc3)nc12,i,
COc1ccc(NC(=O)COc2ccc(NC(=O)C3CC3)cn2)cc1,i,
SMILES,Methyltransferases,others
COc1ccc(CN2CCCC3(CC(c4cccc(C(F)(F)F)c4)=NO3)C2)cc1 (stereo not drawn),i,
CCOc1ccc(CN2C(=O)c3cc4ccc(OC)cc4n3CC2(C)C(=O)NC2CCCCC2)cc1 (stereo not drawn),i,
CCCn1c(C)cnc1CCNC(=O)CC1CCN(C(C)=O)CC1,i,
CN(C)S(=O)(=O)N1CCc2c(nc3cc(-c4ccccc4)[nH]n3c2=O)C1,i,
COC(=O)N1CCN(Cc2cccc(NC(=O)Nc3ccc(C)nc3)c2F)CC1,i,
c1ccc(Cn2cc(CN3CCN(c4ccncc4)CC3)c(-c3cc4ccccc4o3)n2)cc1,+,MTase-Glo ctr=5%
COCc1nnc2n1CCC(NC(=O)C1(c3ccc(OC)cc3)CC1)CC2 (stereo not drawn),i,
CC1(C(=O)NC2CCCC2)Cn2c(cc3ccccc32)C(=O)N1CCc1ccccc1 (stereo not drawn),i,
Cn1cc(-c2ccc(F)c(C(F)(F)F)c2)nc1C1CCN(c2ncnc3[nH]ncc23)CC1,+,
COc1ccc(OC)c2c1cc1n2CC(C)(C(=O)NC2CCC(C)CC2)N(Cc2cccnc2)C1=O (stereo not drawn),i,
CCCCN(C)C(=O)c1c(C)sc2ccn(CCC)c(=O)c12,+,MTase-Glo ctr=-1%
Cc1cn(-c2cc(NC(=O)c3ccc(C)c(Nc4nccc(-c5cnccn5)n4)c3)cc(C(F)(F)F)c2)cn1,i,
Cn1cc(-c2ccc3ncc(Cc4ccc5ncccc5c4)n3n2)cn1,i,
CCc1cccc(NC(=O)Cn2nc3n(C(C)C)c(=O)c4ccc(C(=O)NC5CCCC5)cc4n3c2=O)c1,i,
CC1CCN(C(=O)CCc2nnc3n(Cc4ccc(Cl)cc4)c(=O)c4ccccc4n23)CC1,i,
C=C1C(O[C@@H]2O[C@H](CO)[C@@H](O)[C@H](O)[C@@H]2O)CC2C(C)(C)C(O)CCC2(C)C1CC/C(C)=C\CO (stereo partly drawn),+,
COc1ccc(OC)c2c1cc1n2CC(C)(C(=O)NC2CCCCC2)N(Cc2cccc(F)c2)C1=O (stereo not drawn),i,
O=C(CC[C@H]1NC(=O)c2ccccc2NC1=O)Nc1nc(-c2cccnc2)cs1,i,
CCN1C(=O)c2cc3ccccc3n2CC1(C)C(=O)NCc1ccccc1OC (stereo not drawn),i,
CC(C)c1nccn1CCCNC(=O)c1ccc(N2CCCC(CO)C2)nc1 (stereo not drawn),+,MTase-Glo ctr=1%
CC(=O)O[C@H]1C[C@@H](O)C(C)(C)C2C[C@@H](OC(C)=O)[C@]3(C)C(CC[C@@]4(C)[C@H](c5ccoc5)OC(=O)[C@H]5O[C@]543)[C@]21C (stereo partly drawn),i,
COCCCNC(=O)c1cc2n(n1)CC(C)(C(=O)NC1CCCC1)N(C)C2=O (stereo not drawn),i,
C1=C(c2nc(-c3ccncc3)cc3c2ccn3Cc2cccnc2)CCOC1,+,MTase-Glo ctr=1%[85.7 µM]
CCOC(=O)c1cc2n(n1)CC(C)(C(=O)NC1CCCCC1)N(c1cc(C)cc(C)c1)C2=O (stereo not drawn),i,
COc1ncccc1-c1nc(-c2c(C)noc2C)cc2cc(CN(C)C)oc12,i,
SMILES,Methyltransferases,others
CNC1=C(c2ccc(F)cc2)C(=O)N(Cc2ccccc2)C1,i,
CCCn1c(=O)c2ccc(C(=O)NC(C)C)cc2n2c(SCC(=O)NC3CCCCC3)nnc12,i,
C=C1C(=O)O[C@H]2C1CCC(C)=C1C(=O)C=C(C)[C@@]12O (stereo partly drawn),i,
CCCC1c2cccn2CCN1C(=O)Nc1cc(Cl)ccc1OC (stereo not drawn),i,
CN1CCOC[C@H]2CCN(C(=O)c3cccs3)C[C@H]21,i,
CNC(=O)[C@H]1O[C@@H](n2cnc3c(NCc4ccc(N)cc4)ncnc32)[C@H](O)[C@@H]1O,i,
CCOC(=O)CNC(=O)N1Cc2c(sc3c2CCCC3)-n2cccc2C1c1ccc(SC)cc1 (stereo not drawn),i,
COc1ccc2nc(C[C@@H]3C[C@@H](C(C)C)[C@H](CNC(=O)NC4CCCCC4)C=C3C)[nH]c2c1,i,
CC(=O)NC1CC2(CCN(Cc3ccc(O)cc3)CC2)c2ccccc21 (stereo not drawn),+,MTase-Glo ctr=2%

# Screens as filed in PubChem BioAssay.
